What all share (assay): protein binding microarray; high values mean tight binding
What all share (settings): dsDNA, one strand shown

The target in assay [1] is RELARELA (p65 homodimer) (Homo sapiens, UniProt Q04206 1-307).
Assay [2] addresses p50p50 homodimer (Homo sapiens, UniProt P19838 7-356).
The target in assay [3] is T1, p52p52 homodimer (Homo sapiens, UniProt Q00653 4-332).
T1 sequence: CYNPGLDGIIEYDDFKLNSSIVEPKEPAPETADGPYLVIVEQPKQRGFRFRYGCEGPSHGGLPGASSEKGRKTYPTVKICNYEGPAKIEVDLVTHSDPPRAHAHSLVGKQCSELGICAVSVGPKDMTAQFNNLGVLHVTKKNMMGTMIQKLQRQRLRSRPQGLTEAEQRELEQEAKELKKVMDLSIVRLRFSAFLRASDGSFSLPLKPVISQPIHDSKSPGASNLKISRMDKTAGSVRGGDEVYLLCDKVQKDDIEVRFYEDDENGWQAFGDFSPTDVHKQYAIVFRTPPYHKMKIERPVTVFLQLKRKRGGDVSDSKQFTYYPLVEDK

The target of assay [4] is RELA (p65) subunit of heterodimer;p50 subunit (Homo sapiens;Homo sapiens, UniProt Q04206;P19838 1-307;7-356).
Assay [5] concerns the target RELA (p65) subunit of heterodimer;p52 subunit (Homo sapiens;Homo sapiens, UniProt Q04206;Q00653 1-307;4-332).
The target of assay [6] is RELB subunit;p50 subunit (Homo sapiens;Homo sapiens, UniProt Q01201;P19838 120-401;7-356).
In assay [7] the target is T2, RELB subunit;p52 subunit (Homo sapiens;Homo sapiens, UniProt Q01201;Q00653 120-401;4-332).
T2 sequence 1: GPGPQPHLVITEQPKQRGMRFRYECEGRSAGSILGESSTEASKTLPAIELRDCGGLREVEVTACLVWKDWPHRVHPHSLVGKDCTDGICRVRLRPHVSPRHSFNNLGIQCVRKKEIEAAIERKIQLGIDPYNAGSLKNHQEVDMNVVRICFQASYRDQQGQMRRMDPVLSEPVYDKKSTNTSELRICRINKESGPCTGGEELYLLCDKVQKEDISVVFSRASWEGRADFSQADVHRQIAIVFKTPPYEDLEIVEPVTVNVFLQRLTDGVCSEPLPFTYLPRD
T2 sequence 2: T1 sequence

Assay [8] addresses C-Rel subunit;p50 subunit (Homo sapiens;Homo sapiens, UniProt Q04864;P19838 1-285;7-356).
Assay [9] has as its target T3, C-Rel subunit;p52 subunit (Homo sapiens;Homo sapiens, UniProt Q04864;Q00653 1-285;4-332).
T3 sequence 1: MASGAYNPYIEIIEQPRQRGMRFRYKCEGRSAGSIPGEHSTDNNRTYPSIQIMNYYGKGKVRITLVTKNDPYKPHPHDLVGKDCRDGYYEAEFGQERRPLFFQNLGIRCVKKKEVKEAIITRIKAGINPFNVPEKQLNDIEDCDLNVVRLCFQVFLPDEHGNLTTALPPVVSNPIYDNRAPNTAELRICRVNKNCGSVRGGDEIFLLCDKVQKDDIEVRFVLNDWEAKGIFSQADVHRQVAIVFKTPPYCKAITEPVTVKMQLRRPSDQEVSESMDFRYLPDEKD
T3 sequence 2: T1 sequence

Sequence of RELARELA (p65 homodimer) (Q04206 1-307): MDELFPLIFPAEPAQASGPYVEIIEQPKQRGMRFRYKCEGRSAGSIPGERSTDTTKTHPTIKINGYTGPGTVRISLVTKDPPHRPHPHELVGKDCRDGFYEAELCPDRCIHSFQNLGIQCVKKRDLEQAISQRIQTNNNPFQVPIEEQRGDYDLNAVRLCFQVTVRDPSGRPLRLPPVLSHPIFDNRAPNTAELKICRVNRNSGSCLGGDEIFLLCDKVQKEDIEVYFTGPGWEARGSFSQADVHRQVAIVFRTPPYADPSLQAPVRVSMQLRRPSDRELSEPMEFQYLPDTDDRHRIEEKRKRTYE
Sequence of RELA (p65) subunit of heterodimer;p50 subunit (Q04206 1-307, chain 1 of 2): as the sequence (Q04206 1-307) above
Sequence of RELA (p65) subunit of heterodimer;p50 subunit (P19838 7-356, chain 2 of 2): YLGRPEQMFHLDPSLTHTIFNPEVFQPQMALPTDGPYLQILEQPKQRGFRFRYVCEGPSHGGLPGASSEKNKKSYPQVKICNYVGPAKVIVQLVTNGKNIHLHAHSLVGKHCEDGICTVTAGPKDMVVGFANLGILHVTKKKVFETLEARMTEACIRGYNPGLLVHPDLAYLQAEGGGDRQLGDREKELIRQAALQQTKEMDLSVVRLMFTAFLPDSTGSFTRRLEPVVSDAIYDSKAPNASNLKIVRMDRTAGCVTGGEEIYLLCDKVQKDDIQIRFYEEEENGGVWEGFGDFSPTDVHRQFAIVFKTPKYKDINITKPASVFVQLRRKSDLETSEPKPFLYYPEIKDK
Sequence of p50p50 homodimer (P19838 7-356): as the sequence (P19838 7-356, chain 2 of 2) above

Consider GAGATTACCCT, for which the binding signal worked out at 0.00649 z-score in [1]; 0.801 z-score in [2]; 0.46 z-score in assay [3]; 0.604 z-score in assay [4]; 0.372 z-score in [5]; 0.519 z-score in [6]. Further, the binding signal in assay [7] was 0.477 z-score; in assay [8] it was 0.426 z-score; in assay [9] it was 0.377 z-score.
Take GAATTTACCCT: the binding signal in assay [1] was 0.959 z-score; in assay [2], 0.984 z-score; in assay [3] it was 0.839 z-score; in assay [4] it was 0.86 z-score; in assay [5], 0.817 z-score; in assay [6], 0.602 z-score. The binding signal in assay [7] stood at 0.504 z-score; in assay [8], 0.6 z-score; in assay [9] it was 0.479 z-score.
Consider GGGTATATCCC, for which the binding signal is 1.19 z-score in [1]; 0.245 z-score in assay [2]; 2.43 z-score in [3]; 0.931 z-score in [4]; 1.62 z-score in [5]; 0.847 z-score in assay [6]. Moreover, the binding signal in [7] is 0.92 z-score; in assay [8], 0.341 z-score; in [9], 1.12 z-score.
Consider AAGGTATTCCT, for which the binding signal is -0.0185 z-score in [1]; -0.222 z-score in assay [2]; -0.0124 z-score in assay [3]; -0.477 z-score in assay [4]; -0.138 z-score in assay [5]; -0.322 z-score in assay [6]. The values for the binding signal in [7], in assay [8] and in assay [9] were -0.266 z-score, -0.255 z-score and -0.012 z-score, respectively.
In the case of GAGGTCCCCCT, the binding signal turned out to be 0.588 z-score in assay [1]; 1.14 z-score in assay [2]; 0.954 z-score in [3]; 1.63 z-score in assay [4]; 1.22 z-score in assay [5]; 1.56 z-score in [6]. Besides, the binding signal came to 1.97 z-score in assay [7], 1.28 z-score in [8] and 1.05 z-score in [9].
As to GAGTGTGCCCT, the binding signal is -0.0374 z-score in [1]; -1.69 z-score in [2]; -0.704 z-score in [3]; -0.552 z-score in [4]; -0.825 z-score in assay [5]; -0.946 z-score in assay [6]. Also, the figures for the binding signal in assay [7], in [8] and in assay [9] were -0.867 z-score, -0.869 z-score and -0.582 z-score, respectively.
For the sequence AAATTTCCCCC, the binding signal is 2.97 z-score in assay [1]; 1.66 z-score in assay [2]; 2.84 z-score in [3]; 2.63 z-score in [4]; 2.41 z-score in assay [5]; 2.88 z-score in [6]. Also, the binding signal in assay [7] is 2.69 z-score; in assay [8] it was 2.02 z-score; in [9] it was 2.57 z-score.
On to GGAGGATCCCC, for which the binding signal in [1] amounted to 0.374 z-score; in assay [2], 1.03 z-score; in [3], 1.19 z-score; in assay [4], 1.54 z-score; in [5] it was 1.22 z-score; in assay [6], 1.27 z-score. Further, the values for the binding signal in [7], in assay [8] and in assay [9] were 0.916 z-score, 1.15 z-score and 0.899 z-score, respectively.
For the sequence GAGAAAACCCT, the binding signal in assay [1] is 0.625 z-score; in assay [2], 0.495 z-score; in assay [3], 0.559 z-score; in assay [4], 0.373 z-score; in assay [5] it was 0.499 z-score; in assay [6], 0.0283 z-score. The binding signal in assay [7] came out at 0.361 z-score; in assay [8], 0.245 z-score; in assay [9], 0.234 z-score.
Consider CAGAGCATCCC, for which the binding signal in assay [1] is -0.631 z-score; in assay [2], -1.46 z-score; in assay [3], -0.586 z-score; in [4] it was -0.856 z-score; in assay [5], -1.02 z-score; in assay [6], -1.02 z-score. Further, the binding signal is -0.893 z-score in assay [7], -1.22 z-score in assay [8] and -1 z-score in [9].
Regarding GAAATCGCCCC, the binding signal was 0.357 z-score in assay [1]; 0.544 z-score in assay [2]; 0.298 z-score in [3]; 0.401 z-score in assay [4]; 0.557 z-score in assay [5]; 0.494 z-score in [6]. The binding signal came to 0.759 z-score in [7], 0.842 z-score in [8] and 0.389 z-score in assay [9].
As to CGGGAGATCCT, the binding signal was -0.093 z-score in [1]; 0.247 z-score in [2]; 0.164 z-score in assay [3]; -0.217 z-score in assay [4]; 0.0606 z-score in assay [5]; 0.132 z-score in [6]. Moreover, the binding signal is 0.152 z-score in assay [7], -0.227 z-score in assay [8] and 0.0327 z-score in assay [9].
On to GGAGTAATCCC, for which the binding signal was 0.396 z-score in assay [1]; -0.279 z-score in [2]; 0.000216 z-score in [3]; -0.0898 z-score in assay [4]; -0.103 z-score in [5]; -0.277 z-score in assay [6]. For the same sequence, the binding signal in [7] is -0.368 z-score; in assay [8], 0.0858 z-score; in [9], 0.0188 z-score.
AAGGTTATCCC: the binding signal in assay [1] was -0.0178 z-score; in [2], -0.0329 z-score; in assay [3], 0.0211 z-score; in [4], -0.139 z-score; in assay [5], -0.074 z-score; in assay [6], -0.236 z-score. Further, the results for the binding signal in [7], in assay [8] and in [9] were -0.173 z-score, -0.0847 z-score and -0.165 z-score, respectively.
Turning to GGAATACTCCC, the binding signal was 0.714 z-score in assay [1]; 0.226 z-score in assay [2]; -0.025 z-score in assay [3]; 0.507 z-score in assay [4]; 0.124 z-score in assay [5]; 0.0318 z-score in [6]. The binding signal in [7] is -0.125 z-score; in assay [8] it was 0.28 z-score; in assay [9], 0.199 z-score.

Values taken from PMC3218832.
